In experiment [1] the test system is PRMT1 (protein arginine N-methyltransferase 1). Kind of experiment: small molecules binding arginine methyltransferase PRMT1 – biochemical, small-molecule microarray, 635 nm fluorescence, primary screen (AID 1088).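 Further: binding of Prmt1 protein to compounds spotted on small-molecule microarray slides.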 As to conditions: higher = more signal.
Experiment [2] is described as follows: growth effects on S. cerevisiae YJM789 – YJM789 clinical isolate, OD600, 24 h, basal, primary screen (AID 1089).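 Further: growth of clinical yeast isolate S. cerevisiae YJM 789 seeded 1000 cells per well; test concentration not given here.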 The note with it: higher = more signal, called active from +8 up or from −8 down.
A short description of experiment [3]: S. pombe growth modifiers, basal conditions – strain 972, OD600, 24 h, no modulator, primary screen (AID 1090).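 Further: basal condition with compound alone and no growth modifier present; test concentration not given here.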 The note with it: S. pombe 972 growth, higher = more signal, called active from +8 up or from −8 down.
Experiment [4] in a line: budding yeast growth modifiers under rapamycin – strain BY4716, OD600, 96 h, primary screen (AID 1091). Further: test concentration not given here. The note with it: S. cerevisiae BY4716 + rapamycin, higher = more signal, called active from +8 up or from −8 down.
In experiment [5] the target is Torsin-1A-interacting protein 2 (Homo sapiens) (UniProt Q8NFQ8). Kind of experiment: small molecules binding lysate-expressed LULL1 – cell lysate, human LULL1 lysate, 635/667 nm fluorescence, primary screen (AID 1092).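 Further: probe is lysate of COS7 cells overexpressing human LULL1; score merges per-feature 667 nm fluorescence with signal-to-noise.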 The note with it: small-molecule microarray, hLULL1 lysate binding, 635 nm fluorescence; higher = more signal.
Experiment [6] can be described thus: optical density change of DRC41 E. coli – strain DRC41, OD650, 24 h, E. coli filamentation project, primary screen (AID 1093).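 Further: MC1000 strain lacking acrAB efflux and sulA so SOS filamentation is blocked; test concentration not given here.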 As to conditions: E. coli DRC41 growth, higher = more signal, called active from +8 up or from −8 down.
Experiment [7] can be described thus: probe aLefty2 binding to arrayed compounds – biochemical, biotinylated probe, 635/667 nm fluorescence, primary screen (AID 1094).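 Further: score merges spot fluorescence near 667 nm with spot signal-to-noise ratio.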 As to conditions: small-molecule microarray, higher = more signal.
In experiment [8] the test system is Noggin (protein binding on small-molecule microarray). Kind of experiment: small molecules binding Noggin protein – biochemical, 635/667 nm fluorescence, primary screen (AID 1095).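 Further: score merges 667 nm feature fluorescence with signal to noise over triplicate slides.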 The note with it: 635 nm fluorescence, higher = more signal.
For experiment [9], the target named is Neurogenic locus notch homolog protein 3 (Homo sapiens) (UniProt Q9UM47). As to the kind of experiment: small molecules binding NOTCH3 protein – biochemical, 635/667 nm fluorescence, primary screen (AID 1096). The note with it: small-molecule microarray, 635 nm fluorescence, higher = more signal.
Experiment [10] is described as follows: probe aEGFR binding to arrayed compounds – biochemical, biotinylated probe, 635/667 nm fluorescence, primary screen (AID 1097).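 Further: probe is a biotinylated anti-EGFR antibody binding compounds printed on slides; score combines fluorescence near 667 nm and signal to noise of each spot.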 The note with it: small-molecule microarray, higher = more signal.
The test system of experiment [11] is Plasmodium falciparum Sir2 (PF13_0152, Sir2A). Kind of experiment: Plasmodium falciparum Sir2A binding compounds – biochemical, small-molecule microarray, 635 nm fluorescence, primary screen (AID 1098).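 Further: score merges spot fluorescence intensity with its signal-to-noise ratio.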 The note with it: fluorescence 635 nm, higher = more signal.
The nature of experiment [12]: probe aDKK1 binding to arrayed compounds – biochemical, biotinylated probe, 635/667 nm fluorescence, primary screen (AID 1099).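 Further: score merges 667nm spot fluorescence with signal to noise across triplicate slides; reference of the scale not given here.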 The note with it: small-molecule microarray, higher = more signal.
Experiment [13] can be described thus: probe aCHRDL2 binding to arrayed compounds – biochemical, biotinylated probe, 635/667 nm fluorescence, primary screen (AID 1100). As to conditions: small-molecule microarray, higher = more signal.
Experiment [14] in a line: change in splice reporter luminescence, either direction, cell-based, HEK293, spliceosome inhibition project, primary screen (AID 1101).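 Further: HEK293 cells carrying a splicing-competent luciferase reporter gene; test concentration not given here.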 As to conditions: HEK293 splicing luciferase reporter, 24 h, higher = more signal, called active from +8 up or from −8 down. (In general: Reporter assays use an easily measured gene product as a stand-in for the process of interest.)
For experiment [15], the target named is Fibroblast growth factor 10 (Homo sapiens) (UniProt O15520). As to the kind of experiment: compounds binding fibroblast growth factor 10 – biochemical, small-molecule microarray, 635 nm fluorescence, primary screen (AID 1102). As to conditions: FGF10 binding, fluorescence 635 nm, higher = more signal.
For experiment [16], the system named is glycogen synthase kinase-3 (GSK3A per assay name; protocol says GSK3B). Kind of experiment: compounds binding glycogen synthase kinase-3 – biochemical, small-molecule microarray, 635 nm fluorescence, GSK3A, primary screen (AID 1103). Further: the record names both GSK3A and GSK3B. As to conditions: fluorescence 635 nm, higher = more signal.
For experiment [17], the target named is Epidermal growth factor receptor (Homo sapiens) (UniProt P00533). Kind of experiment: compounds binding epidermal growth factor receptor – biochemical, small-molecule microarray, 635 nm fluorescence, primary screen (AID 1104).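 Further: score merges 667 nm emission intensity with spot signal to noise over triplicate slides.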 As to conditions: EGFR binding, higher = more signal.
In experiment [18] the target is Follistatin-related protein 3 (Homo sapiens) (UniProt O95633). Kind of experiment: compounds binding follistatin-related protein 3 – biochemical, small-molecule microarray, 635 nm fluorescence, primary screen (AID 1105).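 Further: score merges emission near 667 nm and signal to noise per printed spot across three slides.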 As to conditions: FSTL3 binding, higher = more signal.
Experiment [19] deals with Dickkopf-related protein 1 (Homo sapiens) (UniProt O94907). Kind of experiment: small molecules binding DKK1 protein – biochemical, small-molecule microarray, 635 nm fluorescence scan, primary screen (AID 1106).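 Further: score merges emission near 667 nm with signal to noise over three replicate slides.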 The note with it: higher = more signal.
Experiment [20] relates to Inhibin beta A chain (activin A). As to the kind of experiment: small molecules binding activin A – biochemical, small-molecule microarray, 635 nm fluorescence scan, primary screen (AID 1107).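 Further: mouse activin A protein probed at 4.33 µg/mL on printed slides; score merges bound-protein fluorescence near 667 nm with spot signal-to-noise.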 The note with it: INHBA, higher = more signal.

Consider 5 compounds from PubChem BioAssay.

Calls of active or inactive are those of the source.

Neurogenic locus notch homolog protein 3 (Homo sapiens), sequence (Q9UM47 whole entry, looked up): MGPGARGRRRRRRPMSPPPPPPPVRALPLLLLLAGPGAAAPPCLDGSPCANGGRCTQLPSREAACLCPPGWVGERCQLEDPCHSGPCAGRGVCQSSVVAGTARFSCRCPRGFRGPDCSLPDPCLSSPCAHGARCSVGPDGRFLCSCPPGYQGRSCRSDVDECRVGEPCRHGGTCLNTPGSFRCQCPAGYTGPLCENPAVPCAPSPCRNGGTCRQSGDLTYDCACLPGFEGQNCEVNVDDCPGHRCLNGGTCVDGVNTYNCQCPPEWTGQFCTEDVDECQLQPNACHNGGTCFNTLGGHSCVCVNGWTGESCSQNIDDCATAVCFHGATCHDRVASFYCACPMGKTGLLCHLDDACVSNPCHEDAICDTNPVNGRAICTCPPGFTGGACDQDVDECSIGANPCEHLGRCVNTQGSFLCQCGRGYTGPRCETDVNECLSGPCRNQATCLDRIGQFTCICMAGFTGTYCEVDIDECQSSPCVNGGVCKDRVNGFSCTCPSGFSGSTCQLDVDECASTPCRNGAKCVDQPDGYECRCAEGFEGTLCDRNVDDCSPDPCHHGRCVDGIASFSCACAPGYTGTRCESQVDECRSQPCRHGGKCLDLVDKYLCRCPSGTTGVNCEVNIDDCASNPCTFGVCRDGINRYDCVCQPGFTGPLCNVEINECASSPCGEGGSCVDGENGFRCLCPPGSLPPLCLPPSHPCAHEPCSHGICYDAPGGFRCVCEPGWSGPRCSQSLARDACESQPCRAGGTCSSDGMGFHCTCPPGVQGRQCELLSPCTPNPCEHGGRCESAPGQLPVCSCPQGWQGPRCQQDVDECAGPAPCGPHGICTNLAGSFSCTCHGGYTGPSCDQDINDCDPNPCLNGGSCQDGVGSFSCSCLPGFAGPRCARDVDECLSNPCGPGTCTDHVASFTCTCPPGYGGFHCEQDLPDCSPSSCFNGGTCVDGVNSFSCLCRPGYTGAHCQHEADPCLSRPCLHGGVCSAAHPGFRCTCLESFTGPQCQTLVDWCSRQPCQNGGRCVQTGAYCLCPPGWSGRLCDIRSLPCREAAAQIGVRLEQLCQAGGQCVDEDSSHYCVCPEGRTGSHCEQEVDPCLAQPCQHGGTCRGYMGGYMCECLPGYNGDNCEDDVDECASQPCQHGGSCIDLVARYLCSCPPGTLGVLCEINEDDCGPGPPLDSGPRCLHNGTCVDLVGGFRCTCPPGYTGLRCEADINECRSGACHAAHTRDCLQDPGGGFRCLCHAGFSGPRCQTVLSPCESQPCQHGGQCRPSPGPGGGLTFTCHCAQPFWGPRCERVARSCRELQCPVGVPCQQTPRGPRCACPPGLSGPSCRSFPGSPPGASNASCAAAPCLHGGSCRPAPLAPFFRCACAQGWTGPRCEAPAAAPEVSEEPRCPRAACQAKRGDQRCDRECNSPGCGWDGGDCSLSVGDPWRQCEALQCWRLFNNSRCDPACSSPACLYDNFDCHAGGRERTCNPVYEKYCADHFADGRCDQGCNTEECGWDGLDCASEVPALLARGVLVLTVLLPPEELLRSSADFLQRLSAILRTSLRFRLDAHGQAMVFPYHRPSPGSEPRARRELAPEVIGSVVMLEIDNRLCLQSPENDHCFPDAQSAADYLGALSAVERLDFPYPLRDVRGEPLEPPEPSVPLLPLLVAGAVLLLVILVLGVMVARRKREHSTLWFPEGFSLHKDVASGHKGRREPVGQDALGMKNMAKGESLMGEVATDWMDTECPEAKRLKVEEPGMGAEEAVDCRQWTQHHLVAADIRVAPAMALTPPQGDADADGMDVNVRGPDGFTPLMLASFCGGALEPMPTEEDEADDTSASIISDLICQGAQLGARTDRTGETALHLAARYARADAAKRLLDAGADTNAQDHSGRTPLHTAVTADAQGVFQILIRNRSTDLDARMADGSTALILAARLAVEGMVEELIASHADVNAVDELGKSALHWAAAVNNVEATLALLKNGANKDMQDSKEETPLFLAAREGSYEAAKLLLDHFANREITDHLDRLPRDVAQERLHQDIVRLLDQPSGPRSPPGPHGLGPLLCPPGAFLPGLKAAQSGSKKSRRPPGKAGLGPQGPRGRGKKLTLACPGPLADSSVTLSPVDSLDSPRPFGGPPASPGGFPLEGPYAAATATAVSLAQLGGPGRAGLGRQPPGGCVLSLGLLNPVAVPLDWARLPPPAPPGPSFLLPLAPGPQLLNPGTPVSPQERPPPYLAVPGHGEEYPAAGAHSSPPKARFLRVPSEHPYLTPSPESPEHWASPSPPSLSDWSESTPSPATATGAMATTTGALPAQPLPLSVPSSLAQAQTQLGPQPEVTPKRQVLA
Fibroblast growth factor 10 (Homo sapiens), sequence (O15520 whole entry, looked up): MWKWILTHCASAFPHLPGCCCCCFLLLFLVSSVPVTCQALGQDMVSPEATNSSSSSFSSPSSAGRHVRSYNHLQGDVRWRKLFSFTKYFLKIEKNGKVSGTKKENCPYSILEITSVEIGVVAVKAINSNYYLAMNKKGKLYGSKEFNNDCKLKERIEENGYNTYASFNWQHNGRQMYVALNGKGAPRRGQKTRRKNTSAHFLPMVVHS
Dickkopf-related protein 1 (Homo sapiens), sequence (O94907 whole entry, looked up): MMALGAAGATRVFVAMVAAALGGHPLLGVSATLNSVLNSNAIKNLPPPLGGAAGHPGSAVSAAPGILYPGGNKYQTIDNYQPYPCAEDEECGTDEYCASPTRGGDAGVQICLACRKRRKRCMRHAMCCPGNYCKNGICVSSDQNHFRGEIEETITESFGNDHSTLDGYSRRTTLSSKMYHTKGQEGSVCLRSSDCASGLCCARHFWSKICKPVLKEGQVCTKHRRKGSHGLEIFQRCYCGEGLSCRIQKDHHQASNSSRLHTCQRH
Follistatin-related protein 3 (Homo sapiens), sequence (O95633 whole entry, looked up): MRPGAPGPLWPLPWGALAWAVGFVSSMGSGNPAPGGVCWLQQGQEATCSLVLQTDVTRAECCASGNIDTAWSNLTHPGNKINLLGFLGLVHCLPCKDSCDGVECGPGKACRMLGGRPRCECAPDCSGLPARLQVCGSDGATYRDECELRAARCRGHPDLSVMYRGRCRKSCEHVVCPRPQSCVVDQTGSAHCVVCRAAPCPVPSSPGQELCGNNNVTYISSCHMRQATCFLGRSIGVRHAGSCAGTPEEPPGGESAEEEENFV
Epidermal growth factor receptor (Homo sapiens), sequence (P00533 whole entry, looked up): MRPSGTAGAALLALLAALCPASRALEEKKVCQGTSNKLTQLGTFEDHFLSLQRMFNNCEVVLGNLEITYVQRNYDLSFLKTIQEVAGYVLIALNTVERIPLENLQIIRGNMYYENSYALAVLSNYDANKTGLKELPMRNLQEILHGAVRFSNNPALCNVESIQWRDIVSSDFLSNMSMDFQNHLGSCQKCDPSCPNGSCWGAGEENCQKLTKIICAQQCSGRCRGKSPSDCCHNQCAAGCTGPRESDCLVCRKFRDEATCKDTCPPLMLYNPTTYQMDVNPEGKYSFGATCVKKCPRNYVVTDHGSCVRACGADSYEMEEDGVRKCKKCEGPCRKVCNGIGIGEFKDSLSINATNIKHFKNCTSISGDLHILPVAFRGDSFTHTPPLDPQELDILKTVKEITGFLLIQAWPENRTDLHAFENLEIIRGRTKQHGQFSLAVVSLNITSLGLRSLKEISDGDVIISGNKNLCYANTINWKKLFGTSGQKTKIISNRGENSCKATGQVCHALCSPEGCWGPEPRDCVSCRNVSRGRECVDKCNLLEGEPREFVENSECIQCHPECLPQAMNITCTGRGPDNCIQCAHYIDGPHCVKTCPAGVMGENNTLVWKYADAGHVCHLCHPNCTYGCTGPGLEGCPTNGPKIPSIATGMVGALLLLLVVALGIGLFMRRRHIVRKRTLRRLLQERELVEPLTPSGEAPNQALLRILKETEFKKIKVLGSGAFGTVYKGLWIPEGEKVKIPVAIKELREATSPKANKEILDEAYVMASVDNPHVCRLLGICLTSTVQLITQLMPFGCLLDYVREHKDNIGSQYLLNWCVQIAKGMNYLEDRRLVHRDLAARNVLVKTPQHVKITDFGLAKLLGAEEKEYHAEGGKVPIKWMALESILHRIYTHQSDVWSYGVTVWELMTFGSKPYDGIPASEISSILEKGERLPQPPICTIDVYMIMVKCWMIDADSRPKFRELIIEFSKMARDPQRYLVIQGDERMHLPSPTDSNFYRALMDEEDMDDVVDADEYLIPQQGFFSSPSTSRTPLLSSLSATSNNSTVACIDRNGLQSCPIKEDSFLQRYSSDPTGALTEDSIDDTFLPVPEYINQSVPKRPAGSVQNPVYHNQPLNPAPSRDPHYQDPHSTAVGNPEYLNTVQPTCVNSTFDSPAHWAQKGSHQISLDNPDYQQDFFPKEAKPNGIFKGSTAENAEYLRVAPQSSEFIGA
Torsin-1A-interacting protein 2 (Homo sapiens), sequence (Q8NFQ8 whole entry, looked up): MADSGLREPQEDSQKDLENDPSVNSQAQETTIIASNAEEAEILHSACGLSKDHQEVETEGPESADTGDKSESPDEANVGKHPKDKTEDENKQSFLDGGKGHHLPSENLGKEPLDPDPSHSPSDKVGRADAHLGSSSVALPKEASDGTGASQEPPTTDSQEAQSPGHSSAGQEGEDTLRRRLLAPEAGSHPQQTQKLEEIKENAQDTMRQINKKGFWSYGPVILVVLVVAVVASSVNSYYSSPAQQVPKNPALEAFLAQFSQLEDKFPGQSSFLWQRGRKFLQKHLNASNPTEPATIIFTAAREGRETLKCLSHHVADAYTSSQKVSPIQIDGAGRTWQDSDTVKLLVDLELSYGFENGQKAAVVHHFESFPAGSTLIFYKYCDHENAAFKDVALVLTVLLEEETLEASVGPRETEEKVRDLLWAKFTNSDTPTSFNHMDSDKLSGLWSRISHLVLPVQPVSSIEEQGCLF

Regarding `COC(=O)[C@@]1(Cc2ccc(OC)cc2)[C@H]2c3cc(C(=O)N(C)C)n(Cc4ccc(C)o4)c3C[C@H]2CN1C(=O)c1ccccc1`, the composite z-score is 0.549 in [1]; 3.6 in experiment [5]; 0.347 in experiment [7]; -0.263 in experiment [8]; 0.916 in [9]; 0.229 in [10]. Further, the composite z-score in experiment [11] is 1.34; in experiment [12], 0.766; in [13], 0.923; in [15], 0.251; in experiment [16], 1.18; in [17], -0.102. Also, the composite z-score in [18] was 0.514; in experiment [19], -0.716; in [20] it was 0.861. The z-score in experiment [2] was -0.529 (inactive); in experiment [3] it was 0.805 (inactive); in experiment [4], 0.0527 (inactive); in experiment [6], 0.527 (inactive); in experiment [14], 4.83 (inactive).
Take `CC(C)N1CC=CC23O[C@@H]4C=CCCOC(=O)C4[C@H]2C(=O)N(CCCO)[C@@H]3C1=O` (stereo not given in full): the composite z-score in experiment [1] was 0.521; in [5] it was 2.1; in experiment [7], -0.215; in [8], -0.0322; in [9] it was 0.236; in experiment [10], -0.226. The composite z-score in experiment [11] was 0.415; in [12] it was -0.137; in experiment [13] it was 0.0009; in experiment [15], -0.264; in experiment [16], -0.322; in experiment [17] it was -1.07. Besides, the composite z-score is -0.317 in experiment [18], -0.183 in [19] and 0.864 in [20]. For the same compound, the z-score was -0.198 (inactive) in experiment [2]; -0.861 (inactive) in experiment [3]; -0.824 (inactive) in experiment [4]; 2.83 (inactive) in [6]; -1.38 (inactive) in experiment [14].
In the case of `C=CC[C@]1(C(=O)N2CCOCC2)COC(c2ccc(OCCCO)cc2)=N1`, the composite z-score in [1] was 1.55; in experiment [5], 4.02; in experiment [7], 0.0386; in experiment [8], 0.78; in experiment [9], 1.09; in experiment [10], -0.0828. Besides, the composite z-score in [11] was 1.76; in [12], -0.016; in experiment [13] it was 0.431; in experiment [15] it was 0.66; in experiment [16], 0.438; in experiment [17], -0.238. Also, the values for the composite z-score in [18], in experiment [19] and in experiment [20] were 0.264, 0.188 and 0.976, respectively. In addition, the z-score in experiment [2] was -0.544 (inactive); in experiment [3], -0.243 (inactive); in [4], -1.28 (inactive); in experiment [6] it was 0.0927 (inactive); in experiment [14], -0.612 (inactive).
In the case of `COCCCNC(=O)[C@@H]1c2ccccc2C(=O)N(C(C)C)[C@H]1c1ccc(CO)cc1`, the composite z-score in [1] is -0.325; in experiment [5], -0.719; in [7], 0.0321; in [8], 0.523; in experiment [9] it was -0.406; in experiment [10], -0.02. For the same compound, the composite z-score in experiment [11] is 0.634; in experiment [12], -0.0293; in experiment [13] it was 0.39; in experiment [15], -0.346; in experiment [16] it was -0.291; in experiment [17], -0.104. In addition, the composite z-score was 0.115 in experiment [18], 0.0487 in experiment [19] and 0.761 in experiment [20]. Moreover, the z-score in experiment [2] was 0.602 (inactive); in experiment [3], 0.439 (inactive); in [4], 0.395 (inactive); in experiment [6], -0.214 (inactive); in experiment [14] it was 0.555 (inactive).
For the compound `COC(=O)[C@@]1(Cc2ccc(OC)cc2)[C@H]2c3cc(C(=O)N4CCCC4)n(CCc4c[nH]c5ccc(O)cc45)c3C[C@H]2CN1C(=O)c1ccccc1`, the composite z-score in [1] is 0.66; in experiment [5] it was 3.16; in experiment [7], 0.379; in experiment [8], -0.0208; in [9], 1.12; in [10], 0.262. Besides, the composite z-score in experiment [11] turned out to be 1.29; in experiment [12] it was 1.24; in experiment [13], 1.2; in [15], 1.06; in experiment [16], 0.778; in experiment [17], 0.309. The figures for the composite z-score in [18], in [19] and in experiment [20] were 1.13, -0.32 and 1.51, respectively. The z-score in experiment [2] was 0.277 (inactive); in experiment [3] it was 1.16 (inactive); in experiment [4], 0.687 (inactive); in [6], 0.573 (inactive); in experiment [14], 0.129 (inactive).
